{"source": "PubChem BioAssay AID2778", "about": "(National Center for Advancing Translational Sciences (NCATS), 2010)", "note": "Inconclusive results are not listed. A call without a number means that no potency is given here. Activity calls are given as the source filed them. Calls come from the whole dose curve; as a rule, active = well fitted inhibition curve with a large enough effect; inconclusive = small, poorly fitted or top-dose-only effect, or effect the other way; inactive = flat fitted curve, though single readings scatter. Positions of bridges follow the written chain, without caps; N, C: chain ends. Non-standard residues stand in square brackets, D forms with d. Residues, ends and D or L forms follow the SMILES beside them. ξ: configuration not given here. *: point of attachment. Octanoyl(6-Me) = CCC(C)CCCCC(=O)*; ξThr(3R) = C[C@@H](O)C(N)C(=O)O; dDab = NCC[C@@H](N)C(=O)O; Dab = NCC[CH](N)C(=O)O"}
{"biological_target": "Menin (Homo sapiens) (UniProt O00255)", "sequence (O00255 whole entry, looked up)": "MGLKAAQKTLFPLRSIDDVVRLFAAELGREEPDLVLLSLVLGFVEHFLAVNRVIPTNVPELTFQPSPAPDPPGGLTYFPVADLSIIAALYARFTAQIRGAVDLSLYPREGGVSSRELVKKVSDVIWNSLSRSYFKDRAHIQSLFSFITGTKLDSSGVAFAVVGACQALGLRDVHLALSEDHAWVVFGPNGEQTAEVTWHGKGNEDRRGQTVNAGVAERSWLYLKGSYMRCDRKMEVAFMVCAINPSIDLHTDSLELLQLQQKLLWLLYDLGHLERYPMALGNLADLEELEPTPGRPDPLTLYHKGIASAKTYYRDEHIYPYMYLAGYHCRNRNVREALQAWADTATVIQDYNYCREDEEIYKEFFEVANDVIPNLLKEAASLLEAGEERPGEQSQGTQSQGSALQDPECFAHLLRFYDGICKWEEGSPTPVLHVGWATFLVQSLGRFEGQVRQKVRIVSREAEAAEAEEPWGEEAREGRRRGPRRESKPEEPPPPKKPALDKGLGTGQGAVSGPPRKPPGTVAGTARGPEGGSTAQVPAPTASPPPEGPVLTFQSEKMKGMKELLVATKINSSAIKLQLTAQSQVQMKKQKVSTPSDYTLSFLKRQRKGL", "assay": "Confirmation of Inhibitors Targeting the Menin-MLL Interaction in MLL Related Leukemias: Confirmation in an HTRF (commercial TR-FRET) Assay using His-tagged menin and biotin-labeled MLL peptide; note: potency is the fitted concentration of half-maximal effect", "settings": "His-menin / biotin-MLL peptide binding; series mostly up to 126 µM", "in_short": "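HTRF: His6-menin (200 nM) and biotin-MLL-w.t. peptide (80 nM) preincubated 15 min, then compounds 1 hr at ambient, before Eu-cryptate anti-His (3.5 nM) and streptavidin-XL665 (10 nM) for 1 h; 50 mM Tris-HCl pH 7.5, 50 mM NaCl, 1 mM DTT, BSA.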"}
{"smiles": "COc1ccc(CCNCc2cc(C)n(-c3ccc(OC)cc3)c2C)cc1", "Potency": "inactive"}
{"smiles": "O=C1C(=O)c2ncccc2-c2cccnc21", "Potency": "inactive"}
{"smiles": "O=C(Nc1cc(Br)ccc1O)c1cc(-c2ccc3c(c2)OCO3)on1", "Potency": "inactive"}
{"smiles": "O=C1Cc2ccccc2Sc2c(OCCN3CCCCC3)cccc21", "Potency": "inactive"}
{"smiles": "O=c1[nH]nc(Cc2ccc(-c3ccc(Cl)cc3)o2)c2ccccc12", "Potency": "inactive"}
{"smiles": "O=C(N1CCOCC1)N1CCN(S(=O)(=O)c2ccc(Cl)cc2)CC1", "Potency": "inactive"}
{"smiles": "CCN1C(=O)c2ccccc2S(=O)(=O)c2ccc(C(=O)NCCCN(CC(C)C)CC(C)C)cc21", "Potency": "inactive"}
{"smiles": "CCCCCC1CCC(C(=O)NCCN2CCOCC2)CC1", "note": "(stereo unspecified)", "Potency": "inactive"}
{"smiles": "Cc1ccccc1CN1CCN(C(C)C(=O)NCc2ccccc2)CC1", "note": "(stereo unspecified)", "Potency": "inactive"}
{"smiles": "CCN(CCn1cccn1)Cc1ccccc1OCC(O)CN1CCc2ccccc2C1", "note": "(stereo unspecified)", "Potency": "inactive"}
{"smiles": "CCC(C)CCCCC(=O)NC(CCN)C(=O)NC(C(=O)NC(CCN)C(=O)NC1CCNC(=O)C(C(C)O)NC(=O)C(CCN)NC(=O)C(CCN)NC(=O)C(CC(C)C)NC(=O)C(Cc2ccccc2)NC(=O)C(CCN)NC1=O)C(C)O", "note": "(stereo unspecified) ({Octanoyl(6-Me)}-[Dab]T[Dab][Dab][Dab]FL[Dab][Dab]T; lactam 4-C; configuration not given here)", "Potency": "inactive"}
{"smiles": "CC(=O)c1c(O)cc(O)cc1CC(=O)O", "Potency": "inactive"}
{"smiles": "COc1ccc(NC(=O)N2CC[C@@]3(CCCN(C(=O)c4csnn4)C3)C2)cc1", "Potency": "inactive"}
{"smiles": "COc1ccccc1CNCC(=O)Nc1ccc(C#N)cc1", "Potency": "inactive"}
{"smiles": "O=C(CC(=O)c1ccccc1)Nc1cc(C(F)(F)F)ccc1Cl", "Potency": "inactive"}
{"smiles": "Cc1ccc(F)c(C2C3C=CCC(C)C3C(=O)N2Cc2ccccc2)c1", "note": "(stereo unspecified)", "Potency": "inactive"}
{"smiles": "O=C(NC(=S)Nc1nc(-c2ccc(Br)cc2)cs1)c1cccnc1", "Potency": "inactive"}
{"smiles": "O=C1NC(=S)N/C1=C/c1ccc2ccccc2c1", "Potency": "inactive"}
{"smiles": "CCc1ccc(NC(=O)CSc2nc(O)cc(=O)n2C2CCCC2)cc1", "Potency": "inactive"}
{"smiles": "O=C(O)CCC(=O)Nc1ccc(SSc2ccc(NC(=O)CCC(=O)O)cc2)cc1", "Potency": "inactive"}
{"smiles": "COC(CSc1nc(N)c2c3c(sc2n1)CN(C)CC3)OC", "Potency": "inactive"}
{"smiles": "CCOC(=O)N1CCN(CC(=O)N2c3ccccc3Sc3ccccc32)CC1", "Potency": "inactive"}
{"smiles": "O=c1cc(O)c2ccccc2n1Cc1ccccc1F", "Potency": "inactive"}
{"smiles": "COc1ccc2[nH]c(=O)c(CN(Cc3cccs3)C(=S)Nc3cccc(C)c3)cc2c1", "Potency": "inactive"}
{"smiles": "COc1ccc2nc(NC(=O)CSc3nnc(N)s3)sc2c1", "Potency": "inactive"}
{"smiles": "O=C(O)c1ccccc1NS(=O)(=O)c1cccc(-n2sc3ccccc3c2=O)c1", "Potency": "inactive"}
{"smiles": "COc1ccccc1NS(=O)(=O)c1cc(N2Cc3ccccc3C2=N)ccc1N1CCOCC1", "Potency": "89.1 µM (active)"}
{"smiles": "COCCn1c(C)c(C)c2c(NCCc3ccccc3)ncnc21", "Potency": "inactive"}
{"smiles": "CCOC(=O)CCC(=O)NCc1ccc2c(c1)cc(C)n2C", "Potency": "inactive"}
{"smiles": "Cc1cc2ccccc2nc1SCC(=O)Nc1nc(-c2ccccc2)cs1", "Potency": "inactive"}
{"smiles": "O=C(Nc1cccn(Cc2c(Cl)cccc2Cl)c1=O)c1c(Cl)cccc1Cl", "Potency": "inactive"}
{"smiles": "CCCNC(=O)c1ccc2c(=O)c(O)c(C)[nH]c2c1", "Potency": "inactive"}
{"smiles": "CCC(C)CCCCC(=O)N[C@@H](CCN)C(=O)N[C@H](C(=O)N[C@@H](CCN)C(=O)N[C@H]1CCNC(=O)C([C@@H](C)O)NC(=O)[C@@H](CCN)NC(=O)[C@H](CCN)NC(=O)[C@H](CC(C)C)NC(=O)[C@@H](CC(C)C)NC(=O)[C@H](CCN)NC1=O)[C@@H](C)O", "note": "(stereo partly drawn) ({Octanoyl(6-Me)}-[Dab]T[Dab][Dab][Dab][dL]L[Dab][dDab][ξThr(3R)]; lactam 4-C)", "Potency": "inactive"}
{"smiles": "Fc1ccccc1C1c2cccn2CCN1C(=S)Nc1ccc(Br)cc1", "note": "(stereo unspecified)", "Potency": "inactive"}
{"smiles": "COc1cc(OC)c2ccc(=O)oc2c1C(CCN1CCOCC1)c1ccc(N(C)C)cc1", "note": "(stereo unspecified)", "Potency": "inactive"}
{"smiles": "O=C(O)/C(=C\\c1ccc(F)cc1)c1ccc(-c2ccccc2)cc1", "Potency": "inactive"}
